Screening results (PubChem)
CSC inhib – cancer stem cell viability inhibitors, primary screen, luminescence; cancer stem cell-like cells viability; inhibition, % at 7.5 µM; 300,000 compounds, 1.1% hits; in the data active = inhibition above about 75%; inconclusive = no clear call, values can overlap the other calls; tested in HMLE shEcad cells
Mdm2-MdmX inh – inhibitors of human Mdm2-MdmX association, primary screen, cell-based, luminescence, split luciferase, SaOS-2, uHTS. inhibition, % at 8 µM. SaOS-2 split-luciferase Mdm2/MdmX complementation. AID 485346, 2010. 330,000 compounds, 3% hits. Protein Mdm4 (Homo sapiens) + E3 ubiquitin-protein ligase Mdm2 (Homo sapiens), …;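 active = inhibition of at least 50% at 8 µM in the primary screen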
Target sequence (O15151 whole entry, looked up): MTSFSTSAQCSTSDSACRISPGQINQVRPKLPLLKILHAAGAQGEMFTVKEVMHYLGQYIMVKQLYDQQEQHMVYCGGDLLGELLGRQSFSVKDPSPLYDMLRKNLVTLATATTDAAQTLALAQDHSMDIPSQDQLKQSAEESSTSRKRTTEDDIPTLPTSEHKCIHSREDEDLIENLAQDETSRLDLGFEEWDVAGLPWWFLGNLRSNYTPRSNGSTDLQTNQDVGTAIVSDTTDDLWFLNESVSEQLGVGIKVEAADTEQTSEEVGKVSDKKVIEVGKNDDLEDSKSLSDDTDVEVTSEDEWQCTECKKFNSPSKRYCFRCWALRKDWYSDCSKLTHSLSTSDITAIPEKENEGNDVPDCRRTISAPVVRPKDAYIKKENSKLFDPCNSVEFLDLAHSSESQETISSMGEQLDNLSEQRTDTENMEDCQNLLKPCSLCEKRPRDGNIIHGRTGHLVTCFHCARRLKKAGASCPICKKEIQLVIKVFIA
Target sequence (Q00987 whole entry, looked up): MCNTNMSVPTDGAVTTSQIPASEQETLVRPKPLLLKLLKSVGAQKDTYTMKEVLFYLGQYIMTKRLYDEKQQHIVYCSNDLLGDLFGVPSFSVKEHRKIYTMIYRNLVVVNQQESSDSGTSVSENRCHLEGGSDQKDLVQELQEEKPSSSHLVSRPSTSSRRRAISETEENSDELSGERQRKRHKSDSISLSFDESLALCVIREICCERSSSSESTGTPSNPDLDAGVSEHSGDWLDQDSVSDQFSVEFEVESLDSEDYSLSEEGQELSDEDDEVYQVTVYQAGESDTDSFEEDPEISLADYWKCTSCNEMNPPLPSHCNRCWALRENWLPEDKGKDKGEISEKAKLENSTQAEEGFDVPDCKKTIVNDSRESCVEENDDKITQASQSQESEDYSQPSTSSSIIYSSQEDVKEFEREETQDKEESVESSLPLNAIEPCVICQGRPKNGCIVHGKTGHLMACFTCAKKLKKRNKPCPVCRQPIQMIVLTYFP
SKKanGAS inh – S. pyogenes SKKanGAS growth inhibitors in kanamycin, primary screen, streptokinase expression inhibitor project, SKKanGAS strain, BacTiter-Glo luminescence; inhibition, % at 7.5 µM; 6 h; AID 1662, 2009; 300,000 compounds, 1.3% hits;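 active = mean replicate score, as percent of positive control median, at least 50; inconclusive = mean below 50 but one replicate at or above 50; inactive = mean and every replicate below 50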;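 also: strain carries kanamycin resistance gene driven by streptokinase promoter and grows in 40 µg/ml kanamycin; loss of luminescence reflects streptokinase promoter inhibition or plain growth inhibition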
Calb FLC – C. albicans growth inhibition with fluconazole, primary screen, CaCi-2 strain, Alamar Blue fluorescence; growth inhibition, % (concentration not given with the values); 300,000 compounds, 0.57% hits; C. albicans CaCi-2 (fluconazole-resistant clinical isolate) + fluconazole, 48 h; AID 1979, 2009;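 active = growth inhibition above about 58% in most replicates, limit read from the data, passing the limit was not always enough; inconclusive = exactly half the replicates above a set limit; inactive = most replicates below a set limit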;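 also: all wells also contain fluconazole at 8 µg/ml as a sub-toxic cotreatment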
MPTP inh – mitochondrial permeability transition pore inhibitors, primary screen, biochemical, isolated mouse mitochondria, absorbance | inhibition, % at 10 µM | AID 602449, 2012 | 360,000 compounds, 1.4% hits | Ca2+ swelling absorbance, 30 min;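 active = inhibition of 50% or more, scaled per plate between neutral and stimulator controls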
Beta apoptosis – inhibitors of cytokine-induced beta cell apoptosis, primary screen, luminescence; AID 435005, 2010; INS-1E cytokine-induced death, ATP luminescence, 48 h; percent of positive-control rescue, neutral wells zero; protection from apoptosis, % (no concentration beside the values); 300,000 compounds, 0.8% hits;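 active = Every replicate reaches about 75%, or at least half do and their mean reaches it too, limit read from the data; inconclusive = At least half of replicates reach the limit but their mean does not; inactive = Under half of replicates reach the limit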;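 also: higher means more ATP so stronger rescue from cytokine killing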
Mdm2 MdmX conf – Mdm2-MdmX complex disruptors, retested hits, confirmation, luminescence, single concentration; shares compounds with Mdm2-MdmX inh; Mdm2-MdmX binding, luminescent assay; inhibition, % at 8 µM; 10,000 compounds, 55% hits; in the data active = inhibition above about 40%
Full FLuc ctr – full-length luciferase signal inhibition, confirmation, counter-screen for Mdm2/MdmX interaction inhibitor project, cell-based, single concentration, SaOS-2; SaOS-2 full-length luciferase counterscreen, luminescence; shares compounds with Mdm2-MdmX inh; 6,200 compounds, 77% hits; inhibition, % at 8 µM;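 active = mean inhibition at 8 µM reaching about 37%, which flags the compound as non-specific, limit read from the data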;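 also: p53-null SaOS-2 cells with luciferase driven by a doxycycline-inducible promoter; compound on cells about two nights before reading with doxycycline added after day one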
Rh123 counter – fluorescence retest of MPTP screen hits in isolated mitochondria, single concentration | shares compounds with MPTP inh | membrane potential, Rhodamine 123 fluorescence | inhibition, % at 10 µM | 5,000 compounds, 78% hits | AID 624504, 2012; in the data active = inhibition above about 22%
MPTP abs DR – mitochondrial permeability transition pore inhibitors, dose response, biochemical, absorbance, uHTS hits; IC50, µM; shares compounds with MPTP inh; AID 651561, 2012; isolated mitochondria swelling; 780 compounds, 58% hits; in the data active = IC50 below about 20 µM
Each line names hits and unclear results; the compound was inactive in the other large screens (follow-up assays come after a bar, where shown). Shown are actives, neighbours in structure and some others; about 5.4% of the full set was active somewhere.

CCCCOc1ccc(Br)cc1/C(C)=N/NC1=NCCN1	Mdm2-MdmX inh 89, MPTP inh 67 | Mdm2 MdmX conf 64 | Full FLuc ctr 39 | Rh123 counter 92
CC(C)[C@@H]1CC[C@@H](C)C[C@H]1OC(=O)C[n+]1cc(-c2ccc(Cl)cc2)n2c1CCCCC2	Mdm2-MdmX inh 78, Calb FLC 95, MPTP inh 64 | Mdm2 MdmX conf 73 | Full FLuc ctr inactive | Rh123 counter 86
O=C(NCc1ccccc1)c1ccc(Cl)cc1	none (no result: MPTP inh)
O=C(CN1c2ccccc2Sc2ccccc21)NNC(=S)Nc1ccc(Cl)cc1Cl	CSC inhib inconclusive, Mdm2-MdmX inh 66.2, SKKanGAS inh 110.8, MPTP inh 82.9 | Mdm2 MdmX conf inactive | Rh123 counter 76.6
CCCCn1c(Cc2ccccc2)nnc1SCC(=O)N1CCOCC1	none
COc1ccc(OCCC(=O)Nc2cc3c(cc2C(=O)O)OCCCO3)cc1	none (no result: CSC inhib, SKKanGAS inh, Calb FLC, Beta apoptosis)
O=C(NCc1ccco1)c1cc(-c2ccccc2)nc2ccccc12	none
O=C(CSc1cccc(C(F)(F)F)c1)NC(=O)NCc1ccco1	none (no result: CSC inhib, Beta apoptosis)
CCOC(=O)c1c(NC(=O)C(NCCN(C)C)c2ccccc2)sc2c1CCCC2 (configuration not stated)	Mdm2-MdmX inh 94.2, MPTP inh 81.4 | Mdm2 MdmX conf inactive | Full FLuc ctr 68.6 | Rh123 counter inactive
N=C1S/C(=C\c2cccc3ccccc23)C(=O)N1c1ccc(F)cc1	CSC inhib 97, Mdm2-MdmX inh 56, SKKanGAS inh 56, MPTP inh 94 | Mdm2 MdmX conf 49 | Full FLuc ctr 62 | Rh123 counter 20
CN(C)CCOc1ccc(-c2c(-c3ccccc3)sc3ccccc23)cc1	CSC inhib 142, Mdm2-MdmX inh 100, MPTP inh 104, Beta apoptosis 83 (no result: SKKanGAS inh, Calb FLC) | Mdm2 MdmX conf inactive | Rh123 counter inactive
Cc1cc(C)c2ccc(/C=N/O)nc2c1O	none
Cc1[nH]n(-c2ccccc2)c(=O)c1N=Nc1ccc2c(c1)OCCO2	none
Cc1cccc(CS(=O)(=O)Cc2ccc(C(=O)NC(C)c3ccccc3)o2)c1 (configuration not stated)	none
COc1cccc(N(CC(=O)Nc2cccnc2)S(C)(=O)=O)c1	none
Cc1cc(C)cc(CC(Cc2nc3ccccc3[nH]2)c2nc3ccccc3[nH]2)c1 (configuration not stated)	CSC inhib 182, Mdm2-MdmX inh 91, SKKanGAS inh 57, MPTP inh 96 | Mdm2 MdmX conf inactive | Rh123 counter 108
CCN(Cc1ccccc1)S(=O)(=O)c1ccc(C(=O)N(CCCN(C)C)c2nc3cc4c(cc3s2)OCCO4)cc1	Mdm2-MdmX inh 77.8, MPTP inh 58.8 (no result: Beta apoptosis) | Mdm2 MdmX conf inactive | Full FLuc ctr 76.6 | Rh123 counter inactive
CN(C)CCOc1nc(-c2ccccc2)nc2c1oc1ccccc12	Mdm2-MdmX inh 71, MPTP inh 75 | Mdm2 MdmX conf inactive | Rh123 counter inactive
CCCc1nc(SCC(=O)Nc2nnc(CC)s2)c2c(C)c(C)sc2n1	none
CCc1c(O)nc(SCc2ccccc2)n(C(C)CC)c1=O (configuration not stated)	none
CCN(CC)c1ccc(CNc2nc3ccccc3n2CCN2CCCCC2)cc1	CSC inhib 78, Mdm2-MdmX inh 89, MPTP inh 64, Beta apoptosis 88 | Mdm2 MdmX conf 48 | Full FLuc ctr 77 | Rh123 counter 96
CCOC(=O)C1=C(C)N=C2c3ccccc3C(=O)C2C1c1ccc(Cl)cc1 (configuration not stated)	Mdm2-MdmX inh 50.9, MPTP inh 66.1 | Mdm2 MdmX conf inactive | Rh123 counter 44.7
COn1c2c(c3c4no[n+]([O-])c4ccc31)CCCC2	none
c1ccc(-c2nnc3n2-c2ccccc2SC3)cc1	none (no result: CSC inhib, Beta apoptosis)
Cc1[nH]n(-c2ccccc2)c(=O)c1N=Nc1c(O)cc(S(=O)(=O)N(C)C)c2ccccc12	Mdm2-MdmX inh 82, SKKanGAS inh 85, MPTP inh 81, Beta apoptosis 111 | Mdm2 MdmX conf 80 | Full FLuc ctr 57 | Rh123 counter 42
CCOC(=O)c1ccc(NC(=O)c2cccc(S(=O)(=O)N3c4ccccc4CC3C)c2)s1 (configuration not stated)	Mdm2-MdmX inh 57, Calb FLC inconclusive, MPTP inh 74 | Mdm2 MdmX conf inactive | Rh123 counter 73
CN1CCN(c2cc3c(c4c2[nH]c2ccccc24)C(=O)CC(C)(C)C3)CC1	Mdm2-MdmX inh 57, Calb FLC 101, MPTP inh 84 (no result: Beta apoptosis) | Mdm2 MdmX conf inactive | Rh123 counter inactive
Cc1ccc(Cl)cc1NC(=O)CC(O)(C(F)(F)F)C(F)(F)F	Mdm2-MdmX inh 59, MPTP inh 95 (no result: Beta apoptosis) | Mdm2 MdmX conf inactive | Rh123 counter 93
COC(=O)c1cn[nH]c1NC(=S)Nc1ccc(C)cc1Cl	Mdm2-MdmX inh 51.8, SKKanGAS inh inconclusive, MPTP inh 96.2 | Mdm2 MdmX conf inactive | Rh123 counter 75.2
CC(=O)c1cccc(OCc2cc(C(=O)N(C)Cc3ccc(C)o3)no2)c1	none
Cc1nc(Cl)c(C(=O)NC(=O)Nc2cccc(C(F)(F)F)c2)c(C)c1[N+](=O)[O-]	Mdm2-MdmX inh 57.1, MPTP inh 97.3 (no result: CSC inhib) | Mdm2 MdmX conf inactive | Rh123 counter 89.5
O=C(CSc1nnc(-c2ccncc2)o1)Nc1ccc(F)c(F)c1	none (no result: CSC inhib, SKKanGAS inh, Calb FLC)
